# Results reported in the supplement of paper PMC10105736.
# ± gives the standard deviation of the averaged measurements.
# B1: Nup54 (protein)
# chain: MSFFGSNTSLGATSTPAKTTGGLFGSPFGGTAATSQPAPAFGAQATSTPAFGAQPATSAFGAGSAFGATAAAPAFGAATGTSAFGGSAFGSTPAFGAATTTTAGTGLGGGGFGGFGAAPATSQAGLFGAPATSAAPPAFSGFGQQAAASTAPASGFSGFGTTTTSAPAFGGFGTSQSTGFGGGAFGSTFGKPANTTVTPGFGGFGGTSFMLGQPQQQPAPISADEAFAQSILNVSIFGDERDKIVAKWNYLQATWGTGKMFYSQSAAPVDITPENVMCRFKAIGYSRMPGKDNKLGLVALNFCRELSAVKPHQQQVIQTLHSLFGSKPNMLVHIDSIKELENKKCQIVIYVEEKLQHAPNESKRILATELSNYLNQATLKPQLNNLGVVEALALVLPDEDQLREYLENPPRGVDPRMWRQANSDNPDPTLYIPVPMVGFNDLKWRVKCQEQETDTHALYIKKVESELTELKKRHATATAKILEHKRKLAELSHRILRIIVKQECTRKVGTSLTPEEEALRTKLQNMLAVVSAPTQFKGRLSELLSQMRMQRNQFAANGGAEYALDKEAEDEMKTFLTMQQRAMEVLSDTVNKDLRALDVIIKGLPELRQS
# B2: Atx2 (protein)
# chain: MNNNSKRKTRPTGGGASGGISRYNSNDNSLRPTNNKAGAGGGNGGAAVRPSAQGVYNNTFFMHSATALVGSVVEVRLRSGNIYEGVFRTFSGNFDIALELPACIKSKNLPEEGKVPKHIIFPADTVVTIVAKDFDSQYATAGAFQTDGAISDKCNGARPDEKELEPWDSGANGDIDIELDSAANGWDPNEMFRKNENTFGVTSTFDDSLASYTVPLDKGDSLEFKEAEAKAEKLAAEIENNPTCRDRLDLENGDEEALFAAVERPSTEQDQRGDRGDRERNDRDREREERDRDRDRDRGNKPRGAGDFQLRETMSSDRYITKQTRSITGPQLSHVGMSSQGSGRDRDTRGDGSMMMQSGGGSGQGGSTQSTAALMLAGGLKGVGPAPSANASADSSSKYSGGSMVKRKTVPQGGKVMRNNVPTGGSNVSVSQGGNGNSVGQNKGGYQPSMGMPSQYSYQGNSQIMHGSSQYRNQSHMGGANKLNGDSNANTNKPLPQRQMRQYQGSQSNSSLNYGGEPQSLGKPVHGSHGGHPGQNSNSPPLQTAGPQQQQQQQQQQQQQQQQQQPPQQQQHQNIQPQGQNTQPARQVRTRDNQMQELRQFGQDFQLAPSNTSPPQQQQQQQQQQQQHQVQQQQQRALQQSASPPQQQQQQQQQQQHVVLHQVPQTHLHQAALSQPHYVPQQQPQQAPLPQQQHVPHHMQQKAQQQQLVETQHQHVQKQHQSQPQVQQPPPQLLQDPSQQPLPIYHTMPPPQTSPVVVTSPVLLEQPPPQPMPVVQQQQTQQLATPKPEVSPAPPSSNTTTPTGIASTPTAGVIASAGSEKTTPAAPTPTSNSATVPTGTAATAGGATGTTPVVKKHVLNPSAKPFTPRGPSTPNPSRPHTPQTPVPMTNIYTTTGGHVPPAANQPIYVMQPQHPFPPQTHPQAGQPPRLRRSNYPPMAASQMHVSASAATGQPLITAGPIPQFIQYGHAPHQQQFQSHTYAPMQMRVYPDQPQQLQFMTQTPQSTTPSPGQPHQQFHPPPQPSPAGGGPQPAFTPPTQAATYQLMCVHPQSLLANHYFPPPTPQHPQQNQQQYQIVMQQHQPQ
# B3: wat (protein)
# chain: MDDPKIMNIMNGMKSLEDHCQLISDVKDESPMQMFYKDKGVFLTGGTGFFGKIIIEKLLRVTEVGQIYLLIRTKKGKDAFARIEDLFNDPVFAKMKQVNPKYRCQITIISGDCSLPGLGISADERETIMENVNIVLHSAATVRFDEKLKMAIAINVHGTKEIIKLAKEIVNLKALVHVSTAFAHCNMRHIQERFYSGTMSGENAFKLSECLDEHTLNTLTPTIIKGYPNTYTFTKVLAENVVQQSAQNLPVTIFRPGIVITTYREPVTGWIDNMYGPCGVIVGIGSGVLRVFTGDMDNKAHIVPVDMCVNALLASAWDIARNKYETPPIYNYVPDAENMVTWRRYMEDGFEYGCDIPMRKSIWYPRFTIVPHMWQYHILCFLYHTLPALVMDAIMVIIGKKPRMMKIYRKIHKLSNVLKYFSSNEFRFDNDNVRKLTEKLDDRDKRLFAFDMRDLDWTNLFRVSLYGLRLYVVKDDPSNIPESIKRYERLKVLHYTTLAVFYALAAWALYALLKLFL
# B4: Cyp12e1 (protein)
# chain: MLSTQWNANKQISRQIYQLCRGLAQKATAVNLEEAKPYADIPGPSKLQLIRAFLPGGLYKNLPVHEMFLDMNRQYGSIFRMPSVAGTDLVLTMNPQDYEVIFRNEGQYPYRRSFEVMDYFKRVHRREVFDGYDGLTSGNGPAWGKMRTAVNPILLQPRNAKLYMTNLVQVSDEFLERIRIIRDPVTQEMPDDFAVDIRHLVIESICSVALNTHLGLLGEQRNNKDIQKLVLALQDVVELGFQLDIMPAFWKYLPMPNFKKLMRSLDTITDFCYFHIGNALKRIEEDAKAGTLNEIGLETSLLEKLARFDRQTAVIIAMDLLFAGADPTLVTLGGILFSLSKSPDKQARLLEEIRGILPNKDSSLTIENMRNLPYLRACIKEGIRMYPIGPGTLRRMPHDVVLSGYRVVAGTDVGIAANYQMANMEQFVPKVREFIPERWLRDESNSHLVGETATPFMYLPFGFGPRSCAGKRIVDMMLEIAISRLVRNFKIGFDYPIENAFKAQFFVQPNIPFKFKFIERNE
# B5: Vha16-1 (protein)
# chain: MSSEVSSDNPIYGPFFGVMGAASAIIFSALGAAYGTAKSGTGIAAMSVMRPELIMKSIIPVVMAGIIAIYGLVVAVLIAGALEEPSKYSLYRGFIHLGAGLAVGFSGLAAGFAIGIVGDAGVRGTAQQPRLFVGMILILIFAEVLGLYGLIVAIYLYTK
# B6: Dsp1 (protein)
# chain: MEHFHQIQQTIQHYQQQLAAQQQQQVQQQQLQQHQVVVQQNQQQAHQNSSNTTAGVGTQQLFTYKMASSFPNPATTMAQVVATSNAAGTTGYDYRLNMAQAAAAAAVPGSQWWYSAANQGQVDANTAAQLQHQQQQQQQQQQQQQQQHQQQQQMQQQQQQQNVINSASPMSRVKADAKPRGRMTAYAYFVQTCREEHKKKHPDETVIFAEFSRKCAERWKTMVDKEKKRFHEMAEKDKQRYEAEMQNYVPPKGAVVGRGKKRKQIKDPNAPKRSLSAFFWFCNDERNKVKALNPEFGVGDIAKELGRKWSDVDPEVKQKYESMAERDKARYEREMTEYKTSGKIAMSAPSMQASMQAQAQKAALLAAAAQQQHQQLEEQHDDDDGDGDDDENQ
# B7: numb (protein)
# chain: MGNSSSHTHEPLERGFTRGKFGDVKNGKSASFRFSKKSPKKMDRLRRSFRDSFRRRKDRVPESSKPHQWQADEEAVRSATCSFSVKYLGCVEVFESRGMQVCEEALKVLRQSRRRPVRGLLHVSGDGLRVVDDETKGLIVDQTIEKVSFCAPDRNHERGFSYICRDGTTRRWMCHGFLACKDSGERLSHAVGCAFAVCLERKQRRDKECGVTMTFDTKNSTFTRTGSFRQQTLTERLAMATVGTNERSVDGPGSAMPGPPAATVKPFNPFAIERPHATPNMLERQSSFRLSTIGSQSPFKRQMSLRINDLPSNADRQRAFLTAAAGNPMQTPLRSVSPIAEVSPAKSAGADPLSAAAVAADSVSQLCQELSQGLSLLTQTDALLAAGEDLNFNNNRSINQNIIAAEKQVQHVHSYAPPTAQVTPRVASTTPTYQTLHSQSPSRSEQSIETSTELPNAEQWLGHVVRSTSPAAPKRPTYLANVGRAQTLASGTGAAVGGGGPDDPFDAEWVANVAAAKQLSPDLPIPSTARSPLARHSTNPFISPPKAPAQSFQVQL
# B8: cid (protein)
# chain: MPRHSRAKRAPRPSANNSKSPNDDDTAFRSPEPEDGTDYGLEFTTSQLTLQDNNRRSSTLRRDAGRRQPAARDSSTSGEEEDQENRYPTTRSPQTRRMTVQQESKTRAAGPVAAQNQTRRRKAANPMSRAKRMDREIRRLQHHPGTLIPKLPFSRLVREFIVKYSDDEPLRVTEGALLAMQESCEMYLTQRLADSYMLTKHRNRVTLEVRDMALMAYICDRGRQF
# B9: Fs(2)Ket (protein)
# chain: MTSDIAMQLIAILEKTVSPDKNELLSAKNFLEQAAASNLPEFLKALSEILVNTANSAVARMAAGLQLKNHLTSKDEKVSQQYQDRWHQFPSEIRELIKNNILAALGTENTRPSCAAQCVAYVAVIELPINRWPMLIQTLVNKVVSEGSSEMHRESALEAIGYICQDIRFGVMENQSNDVLTAIIHGMRKVEPSNHVRLAATTALHNSLEFTKSNFEKDMERNFIMEVVCEATQCQDSQICVAALQCLVKIMTLYYQYMEPYMAQALFPITLAAMKSDNDAVALQGIEFWSNVCDEEIDLAIESQEATDQGRAPQRVSKHYARGALQFLTPVLVEKLTKQDECDDEDTWSPAKAASVCLMVLATCCEDEIVPHVLPFIKENIESPNWRFRDAAVMTFGSVLNGLETNTLKPLVEQAMPTLIRLMYDSSVIVRDTIAWTFGRICDIIPEAAINETYLQTLLECFVKSLKSEPRVAANVCWAFIGLSDAAWEAAVTNDGETPETYALSPYFEYIITQLLETTDRSDGAQANLRCAAYQALMDMIKNSPLDCYLVVQRTTLVILERLNQVMQMETQINNHSDRHQFNDLQSLLCATLQSVLRKVHEQDAPQISDAIMTALLTMFNSSAGKSGVVQEEAFLAVSTLVELLGAQFAKYMPAFKDFLVMGLKNFQEYQVCCAAVGLTGDIFRALKDLMVPYSNEIMTVLINNLTEPTIHRTVKPQVLSAFGDIALSIGNHFLPYLSMVLDMLRVASNLQTDANNFDMNEYINELRESILEAYTGIIQGLKGVDQTAHTDVMHMEPHLMHIISFIKRIAQEGDVSDSMLASAAGFIGDLCTSFGPRLYPLLDDAIITQFLAEGKRSKAQRTKMLCTWAVKEIKKINTQVITQ
# B10: CG9588 (protein)
# chain: MAAGTTTKERLERLINAKKQLEAQINRNGQILAANDNVGMSGPLVDAEGFPRNDIDVYQVRLARQTIICLQNDHKELMNQIQTLLNQYHSEIATTDPELVNRASALDLDSDRSPGGANITDLAPARAIVVVNLVSPDSPAERAGLCAGDAILRFGSINSGNFKGDLAQIGELVRNMQSQNVQLKVKRGEQQLDLILVPKTWSGRGLLGCNIVLPPEAMDH
# B11: PGRP-LC (protein)
# chain: MPFSNETEMSQCSNAKRRVNDPLTGPKNCSTSSTDSGVILNDNVAAFRPEKETKDRGTGEGQFQSKSEEKTESKRISVEHTVNITTENVGKTSSPAVSIRSTTISVVSIDDNAIDSSSIDSDSEAEAEDYTVQKLGHQVTYPPNSSHLRDLNQGLTVISRHVAPGEAAVPPPNPLEAGIVAKQILNGNLAVATPTSPAGGATQGIGSIALTNSTDVTFGDKHFYEGPVTIQQFLIDNRDKWKPGEGPAGGQDNPAFNGGPSTNGSAPGSKHEDPAQTPPICPFLPNTVGRKAVTVTVVFVTLTFLLGIVLATTTNLFGKTLNQSKIRDDDDYRQNIPINSTIDLDNIGGGLILRFVERQQWLAQPPQKEIPDLELPVGLVIALPTNSENCSTQAICVLRVRLLQTYDIESSQKCDIAYNFLIGGDGNVYVGRGWNKMGAHMNNINYDSQSLSFAYIGSFKTIQPSAKQLSVTRLLLERGVKLGKIAPSYRFTASSKLMPSVTDFKADALYASFANWTHWS
# Assays:
# Assay in all cases: MAPPIT interaction score (arbitrary units); higher = stronger binary interaction signal, active = hit call of the paper;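 active = MAPPIT score above the 99th percentile of random reference set scores in the same batch; inactive = at or below it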
# [1] = molecular target: Nup62; conditions: MAPPIT configuration: N-N; pair source set: Finley_Y2H
# [2] = molecular target: PHDP; conditions: MAPPIT configuration: N-N; pair source set: Curagen_low_conf
# [3] = molecular target: Or49b; conditions: MAPPIT configuration: N-N; pair source set: DPIM
# [4] = molecular target: Su(var)2-10; conditions: MAPPIT configuration: N-N; pair source set: DPIM
# [5] = molecular target: PIG-C; conditions: MAPPIT configuration: N-C; pair source set: screen_3
# [6] = molecular target: Pak3; conditions: MAPPIT configuration: N-C; pair source set: RRS
# [7] = molecular target: Tsp96F; conditions: MAPPIT configuration: N-C; pair source set: screen_4
# [8] = molecular target: PAN3; conditions: pair source set: RRS
# [9] = molecular target: Past1; conditions: MAPPIT configuration: N-N; pair source set: Lit-BM-16
# [10] = molecular target: Rm62; conditions: MAPPIT configuration: N-N; pair source set: Curagen_high_conf
# [11] = molecular target: ktub; conditions: MAPPIT configuration: N-N; pair source set: Curagen_high_conf
# [12] = molecular target: mira; conditions: pair source set: Lit-BM-16
# [13] = molecular target: Osi8; conditions: MAPPIT configuration: N-C; pair source set: RRS
# [14] = molecular target: PCID2; conditions: MAPPIT configuration: N-N; pair source set: Lit-BS-16
# [15] = molecular target: PGRP-LE; conditions: MAPPIT configuration: N-N; pair source set: Curagen_low_conf
# [16] = molecular target: PGRP-LC; conditions: pair source set: Lit-BM-16
# 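Also: HEK293T cells with Epo stimulation, STAT-responsive firefly luciferase reporter, fold induction versus unstimulated cells divided by the larger fold induction of two negative controls lacking either bait or prey.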
binder,measurement,setting,value
B1,MAPPIT interaction score,[1],5.79 (active)
same,MAPPIT interaction score,[2],-0.274 (inactive)
B2,MAPPIT interaction score,[3],-0.465 (inactive)
same,MAPPIT interaction score,[4],0.0668 (inactive)
B3,MAPPIT interaction score,[5],1.02 (inactive)
B4,MAPPIT interaction score,[6],2.68 (inactive)
B5,MAPPIT interaction score,[5],0.119 (inactive)
same,MAPPIT interaction score,[7],0.231 (inactive)
B6,MAPPIT interaction score,[8]; MAPPIT configuration: N-C,0.573 (inactive)
same,MAPPIT interaction score,[8]; MAPPIT configuration: N-N,0.707 (inactive)
B7,MAPPIT interaction score,[9],0.0235 (inactive)
same,MAPPIT interaction score,[10],-0.368 (inactive)
same,MAPPIT interaction score,[11],-1.3 (inactive)
same,MAPPIT interaction score,[12]; MAPPIT configuration: N-C,1.17 (inactive)
same,MAPPIT interaction score,[12]; MAPPIT configuration: N-N,-0.252 (inactive)
B8,MAPPIT interaction score,[13],-0.541 (inactive)
B9,MAPPIT interaction score,[14],0.0886 (inactive)
B10,MAPPIT interaction score,[15],0.614 (inactive)
B11,MAPPIT interaction score,[16]; MAPPIT configuration: N-C,-0.131 (inactive)
same,MAPPIT interaction score,[16]; MAPPIT configuration: N-N,2.43 ± 0.6
